hcDAF-12 act: H. contortus DAF-12 nuclear receptor activators, primary screen, cell-based, luminescence, HEK293, lit1-tk-luc reporter; HEK293 hcDAF-12 lit1-tk-luc reporter; 0% DMSO, 100% Δ7-dafachronic acid; AID 652067, 2013; activation, % at 6.8 µM; actives 1.4% (n = 370,000);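 active = activation above the mean of all tested compounds plus 3 SD, cut at about 5.5% in these data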;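 also: 100% = response to 3 µM Δ7-dafachronic acid high control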
DAX1 inh-1: DAX1 (NR0B1) inhibitors, primary screen, cell-based, HEK293, Gal4-DAX1, luciferase luminescence; inhibition, % at 6.75 µM; Nuclear receptor subfamily 0 group B member 1 (Homo sapiens), P51843; actives 0.99% (n = 340,000); HEK293 Gal4-DAX1 luciferase reporter;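 active = inhibition above the mean over all tested compounds plus 3 SD, cut at about 4.2% in these data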;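 also: 0% = DAX1-transfected cells with DMSO and 100% = empty-vector control cells with DMSO; inhibition shows as a rise in luminescence from relieved DAX1 repression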
Target sequence (P51843 207-470 limits assumed): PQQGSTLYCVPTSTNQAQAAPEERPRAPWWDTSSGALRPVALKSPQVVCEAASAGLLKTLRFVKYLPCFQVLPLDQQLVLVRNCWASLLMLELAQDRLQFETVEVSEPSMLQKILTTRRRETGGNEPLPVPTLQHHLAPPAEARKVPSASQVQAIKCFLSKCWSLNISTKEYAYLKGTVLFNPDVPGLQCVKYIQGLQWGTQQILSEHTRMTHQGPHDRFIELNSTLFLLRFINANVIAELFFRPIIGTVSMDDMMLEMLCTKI
DAX1 inh-2: DAX1 (NR0B1) inhibitors on StAR promoter, primary screen, cell-based, luminescence, SF-1 (NR5A1), full-length DAX-1; actives 1.1% (n = 370,000); inhibition, % at 6.8 µM; HEK293T StAR-luciferase reporter, SF-1/DAX-1 repression relief;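 active = inhibition above the mean over all tested compounds plus 3 SD, cut at about 3.6% in these data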;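 also: 0% = DAX-1 cells with DMSO and 100% = cells lacking DAX-1 with DMSO; higher inhibition means more luminescence from relief of DAX-1 repression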
SMARCA2 act: SMARCA2 (BRM) function activators, primary screen, cell-based, luminescence, high throughput | activation, % at 9.1 µM | MG213 cells, MMTV-luciferase reporter, dexamethasone, overnight | AID 652017, 2013 | actives 1% (n = 370,000); in the data active = activation above about 7.8%;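 also: 0% = vehicle wells and 100% = reference activator wells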
hgDAF12 agonist: H. glycines DAF-12 receptor agonists, primary screen, cell-based, luminescence, HEK293, GAL4 fusion, UAS-luciferase | Nuclear hormone receptor DAF-12 (Heterodera glycines), GAL4 fusion | HEK293 GAL4-hgDAF12 UAS-luciferase reporter, agonist luminescence; normalized to butyrate control | activation, % at 6.8 µM | actives 1.8% (n = 370,000);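 active = activation above a cutoff set at the mean of all screened compounds plus 3 SD, cut at about 10% in these data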;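 also: 0% = DMSO wells and 100% = sodium butyrate wells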
ssDAF-12 act: S. stercoralis DAF-12 nuclear receptor activators, primary screen, cell-based, luminescence, HEK293, GRIP1 co-expression, lit1-tk-luc; HEK293 ssDAF-12/GRIP1 lit1-tk-luc reporter; % of 3 µM dafachronic acid response; actives 1% (n = 370,000); AID 652126, 2013; activation, % at 6.8 µM;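 active = activation above the mean over all tested compounds plus 3 SD, cut at about 0.9% in these data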;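 also: 0% = DMSO-only wells and 100% = 3 µM delta7-dafachronic acid wells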
LXRb hcDAF ctr: LXR agonists, Gal4 luciferase reporter, confirmation, counter-screen for hcDAF-12 agonist project, cell-based, luminescence, HEK293, H. contortus campaign; shares compounds with hcDAF-12 act; AID 743027, 2013; HEK293 Gal4-LXR tk-luc reporter, 24 h; normalized: DMSO 0%, positive control 100%; activation, % at 6.8 µM; 3,400 tested, under 10 active;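 active = mean percent activation of the reporter above a cutoff set as the average over tested compounds plus their standard deviation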
Target sequence (P55055 whole entry, looked up, the tested form may be a part): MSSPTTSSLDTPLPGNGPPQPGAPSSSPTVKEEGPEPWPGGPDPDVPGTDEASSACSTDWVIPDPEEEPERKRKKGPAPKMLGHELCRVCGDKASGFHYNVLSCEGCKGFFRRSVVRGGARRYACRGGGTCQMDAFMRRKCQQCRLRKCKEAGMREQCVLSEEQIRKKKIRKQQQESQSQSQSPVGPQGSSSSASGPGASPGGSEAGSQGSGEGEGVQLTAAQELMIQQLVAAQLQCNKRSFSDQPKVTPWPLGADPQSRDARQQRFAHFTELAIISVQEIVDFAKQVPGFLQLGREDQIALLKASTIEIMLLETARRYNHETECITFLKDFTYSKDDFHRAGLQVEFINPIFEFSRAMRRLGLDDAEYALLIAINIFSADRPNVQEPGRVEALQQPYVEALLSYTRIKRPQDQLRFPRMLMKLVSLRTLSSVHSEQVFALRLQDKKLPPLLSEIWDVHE
hcDAF12 conf: H. contortus DAF-12 receptor agonists, confirmation, cell-based, luminescence, HEK293, lit1-tk-luc, triplicate. shares compounds with hcDAF-12 act. HEK293 hcDAF-12 lit1-tk-luc reporter; % of Δ7-dafachronic acid response. activation, % at 6.8 µM. actives 61% (n = 3,400). AID 743032, 2013;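 active = mean activation across triplicate tests above the threshold derived from the earlier primary screen, cut at about 5.5% in these data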;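 also: 0% = DMSO only wells and 100% = 3 µM Δ7-dafachronic acid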
* marks the source's active call; other numbers are inactive results; nt = not tested or not shown; ! = not active in a repeat. An excerpt weighted towards active compounds, which were near 4.8% of everything screened.

SMILES	hcDAF-12 act	DAX1 inh-1	DAX1 inh-2	SMARCA2 act	hgDAF12 agonist	ssDAF-12 act	LXRb hcDAF ctr	hcDAF12 conf
O=C(Nc1nc(=O)c2ccccc2s1)c1ccc(Cl)cc1	-0.3	0.3	0.5	2.6	0.6	-0.5	nt	nt
Cc1[nH]c2ccccc2c1/C=N/NC(=O)c1cccc(Br)c1	nt	1.5	nt	nt	nt	nt	nt	nt
COC(=O)c1ccc(N=NNc2ccc(C(=O)OC)cc2)cc1	10.2*	-1.4	3.2	2.1	6.6	-0.2	1.4	12.3*
COC(=O)CC(NC(=O)c1ccc(C)cc1)c1ccc2c(c1)OCO2 (stereo not given)	-1.4	-1.0	-0.7	-0.3	-3.0	-0.4	nt	nt
COc1ccc(Nc2nnc(SCC(=O)c3cc4ccccc4o3)s2)cc1	10.0*	4.1	2.2	0.5	5.6	2.0*	0.0	5.2
O=C(CNc1cccc2ccccc12)c1ccc([N+](=O)[O-])cc1	6.8*	-0.4	-0.4	-4.2	-2.5	0.1	-0.1	1.5
COc1ccc(N=CC2=C(O)c3ccccc3C2=O)c(OC)c1	12.1*	2.3	2.3	3.2	9.5	1.6*	0.5	6.8*
O=C(C[n+]1cc(Br)cc2ccccc21)c1ccc(Cl)cc1	8.2*	0.2	-0.3	-2.3	1.2	0.0	-0.1	3.1
Cc1cc(NC(=O)CSc2nnc(NCc3ccco3)s2)no1	-0.5	0.3	-0.9	-0.3	-0.1	-0.8	nt	nt
O=C(NN1C(=O)c2ccccc2NC1c1ccc([N+](=O)[O-])o1)c1ccc([N+](=O)[O-])cc1 (stereo not given)	-0.9	-2.2	-2.0	7.2	-3.9	-1.8	nt	nt
O=C(NC(=S)Nc1nc(-c2ccccc2)cs1)c1ccco1	7.0*	0.6	-0.1	-1.9	-1.3	0.0	0.0	7.3*
CCN(CC(=O)NCc1ccc(Cl)cc1)C(=O)Cc1ccccc1[N+](=O)[O-]	-2.0	1.5	-2.3	0.7	-0.2	-1.1	nt	nt
Cc1cc(NC(=O)COC(=O)c2oc3c(Cl)cccc3c2C)no1	6.8*	3.0	0.4	-2.5	1.5	0.4	-0.2	2.9
COC(=O)C1=C(CSc2nc3c(cc2C#N)CN(C)CC3)OC(N)=C(C#N)C1c1ccc(F)cc1 (stereo not given)	2.9	-0.1	-0.8	2.4	2.5	-1.0	nt	nt
O=C(O)C1Cc2ccccc2CN1C(=O)c1ccccc1 (stereo not given)	-0.4	0.8	0.1	0.5	-1.5	-0.8	nt	nt
O=C(/C=C/c1c[nH]c2ccccc12)c1cccc2ccccc12	11.3*	0.0	-0.5	0.9	4.0	-0.2	-0.1	2.7
C=CCN(c1ccccc1OC)S(=O)(=O)c1ccc(Cl)c(C(=O)NCc2ccco2)c1	-2.4	-1.4	-1.3	-2.7	-3.5	-1.6	nt	nt
O=C(Cn1c(COc2ccccc2)nc2ccccc21)Nc1cccc(Cl)c1	1.5	1.5	-0.4	-1.4	3.7	-0.9	nt	nt
COc1cc(CNCc2ccccn2)ccc1OCc1ccc(Cl)cc1	1.4	0.3	0.3	-2.5	1.7	-0.6	nt	nt
O=C1C(C=NCc2ccco2)=C(O)c2ccccc21	13.1*	4.3*	2.5	0.5	14.6*	1.4*	1.2	11.8*
COc1cc(OC)cc(-c2nc(-c3ccc(Br)cc3)no2)c1	2.1	1.1	-0.2	1.0	0.1	-1.1	nt	nt
CCOc1ccccc1Oc1c(C)oc2c(CN3CCN(C)CC3)c(O)ccc2c1=O	-1.2	0.4	-0.1	-3.6	0.6	-0.6	nt	nt
O=C(Nc1nccs1)C(=O)c1c[nH]c2ccccc12	6.5*	0.9	3.1	6.9	9.2	1.8*	0.7	8.0*
O=C(O)c1ccc(N/N=C/c2cc(Br)cs2)cc1	12.1*	-3.2	1.5	1.3	6.0	1.0*	0.8	9.0*
Cc1cc(C)c(Cn2c3ccccc3c3cnn(CC(=O)NCc4ccccn4)c(=O)c32)c(C)c1	-0.7	-0.1	-0.4	0.5	-1.7	-1.8	nt	nt
SMILES	hcDAF-12 act	DAX1 inh-1	DAX1 inh-2	SMARCA2 act	hgDAF12 agonist	ssDAF-12 act	LXRb hcDAF ctr	hcDAF12 conf
CC(=O)c1c(C)oc2c1cc(O)c1ccccc12	-0.5	0.7	0.3	-2.7	0.0	-0.7	nt	nt
Cc1ccc(C2=Nc3ccccc3N=C(C(Cl)Cl)C2)cc1	16.9*	-0.8	3.8*	0.3	19.1*	2.8*	1.3	9.9*
COc1ccc(-c2cc3nc(C)cc(C)n3n2)cc1	9.2*	8.0*	2.6	3.8	11.8*	2.7*	0.9	13.0*
Cc1occc1C(=O)N=Nc1c(O)n(C)c2ccccc12	14.7*	0.6	2.9	5.5	16.8*	1.0*	1.6	15.3*
O=C(NC(=S)Nc1ccccc1N1CCCC1)c1ccco1	7.6*	nt	-0.2	-0.8	4.9	0.1	0.0	4.9
Fc1cccc(F)c1/C=N/Nc1ccccn1	7.1*	5.2*	1.5	0.0	13.2*	1.5*	0.5	10.0*
O=C(CSc1nnc(-c2cccnc2)n1Cc1ccco1)c1ccccc1	6.6*	1.0	1.1	-2.3	-1.6	-0.7	0.0	2.2
CCCOc1ccc(C(=O)NC(=S)NCc2cccnc2)cc1	-3.4	2.8	-1.8	-0.7	0.8	-1.3	nt	nt
Cc1ccc(CSc2nc3c(c(=O)[nH]2)CCC3)cc1	1.7	0.6	0.5	1.7	-2.3	-1.1	nt	nt
CCCc1nc2oc3ccccc3c(=O)c2c(=O)n1-c1ccc(C)cc1	10.9*	nt	1.5	6.4	8.7	1.9*	0.7	12.1*
CCCn1c2ccc(C)cc2c2nnc(SCCN3CCCCC3)nc21	9.3*	0.2	0.7	4.2	0.1	0.5	-0.1	4.7
CCC(CO)Oc1cc(NCc2ccccn2)c2ncn(C(C)C)c2c1 (stereo not given)	-2.0	0.9	0.4	1.1	2.1	-1.4	nt	nt
COc1cc(OC)cc(C(=O)Nc2ccc([N+](=O)[O-])cn2)c1	-2.2	-1.1	0.2	-1.2	0.3	-1.3	nt	nt
